{"source": "ChEMBL document CHEMBL4513216", "about": "“Probing the Open Global Health Chemical Diversity Library for Multistage-Active Starting Points for Next-Generation Antimalarials” (ACS Infect Dis, 2020)", "note": "The campaign covered roughly 68,000 compounds. About 2,700 (4%) showed an effect of 50% or more. This is one part of a sample in which strong results are shown more often than they occur.", "data": [{"system": "Plasmodium berghei", "experiment": "Screen against P. berghei liver stage (PbLuc), transformed with Luciferase, at 2uM", "assay_type": "functional, HepG2", "conditions": "tested at 2 uM", "units": {"INHIBITION": "%"}, "values": [{"molecule": "Cc1cccc2c1ccn2CC(=O)NC[C@@H]1CCCN2CCCC[C@H]12", "INHIBITION": -7.52}, {"molecule": "COc1ccc(NC(=O)NC(C)Cn2cccn2)cn1", "note": "(centres undefined)", "INHIBITION": -40.27}, {"molecule": "Cc1nnc(NC(=O)NCCN(C(=O)OC(C)(C)C)C2CC2)s1", "INHIBITION": -25.33}, {"molecule": "CN(C)C(=O)COC[C@@H]1CC[C@H]2[C@H](CCN2c2ccccn2)O1", "INHIBITION": -3.69}, {"molecule": "O=C(c1cccnc1)N1CCC(Oc2cccc(C(F)(F)F)c2)CC1", "INHIBITION": 45.82}, {"molecule": "COc1c(CNCc2ccc(C(=O)N(C)C(C)C)cc2)c(C)nn1C", "INHIBITION": 4.55}, {"molecule": "O=C(Cc1ccc(F)cc1)N1CCn2cc(Cn3cccn3)nc2C1", "INHIBITION": -6.3}, {"molecule": "Cc1ccc([C@@H]2CN(C(=O)c3csc(C)n3)C[C@H]2NC(=O)C2CC2)cc1", "INHIBITION": -67.56}, {"molecule": "Cc1ccc(NC2CCN(C(=O)CC3CCCO3)CC2)nn1", "note": "(centres undefined)", "INHIBITION": -3.38}, {"molecule": "Cc1ccoc1C1=NNC(=CN2CCOC(Cn3cccn3)C2)O1", "note": "(centres undefined)", "INHIBITION": 60.64}, {"molecule": "CC(O)CN1CCC(CN(C)Cc2ccc(C#N)cc2)CC1", "note": "(centres undefined)", "INHIBITION": -3.99}, {"molecule": "COc1ccnc(N2CCN(C(=O)Cc3ccc(C)s3)CC2)n1", "INHIBITION": -9.9}, {"molecule": "CCSC(C)c1nc(-c2ccc(C)nn2)no1", "note": "(centres undefined)", "INHIBITION": 66.4}, {"molecule": "Cn1cc(CN(C/C=C/c2ccccc2)C2CC2)cn1", "INHIBITION": -17.37}, {"molecule": "COc1ccc(C2CCCCCN2Cc2nnc(C)o2)cc1", "note": "(centres undefined)", "INHIBITION": 52.83}, {"molecule": "COc1ccnc(N2CCN(C(=O)N3CCOCC3)CC2)n1", "INHIBITION": 58.05}, {"molecule": "CC(c1cccnc1)N(C)Cc1ccccn1", "note": "(centres undefined)", "INHIBITION": -18.23}, {"molecule": "Clc1cnccc1N1CCCOCC1", "INHIBITION": -149.33}, {"molecule": "CC(C)C(O)CNC(=O)Nc1cccc(-c2nccs2)c1", "note": "(centres undefined)", "INHIBITION": -2.23}, {"molecule": "O=C(CSCC1CC1)N1C[C@H]2CC[C@@H](C1)N(Cc1ccccn1)C2=O", "INHIBITION": 36.66}, {"molecule": "CCN(CC1CCOCC1)C(=O)C1CC(=O)N(Cc2cccnc2)C1", "note": "(centres undefined)", "INHIBITION": 10.83}, {"molecule": "CCCC(=O)N(C)c1cccc2ncccc12", "INHIBITION": 28.14}, {"molecule": "O=C(CCNC(=O)c1ccccc1N1CCOCC1)NC1CCCC1", "INHIBITION": 58.76}, {"molecule": "CCNC(=O)N(C)C(c1cccc(F)c1)c1ccccn1", "note": "(centres undefined)", "INHIBITION": 51.21}, {"molecule": "CCN(CC)C(=O)[C@@H]1C[C@@H](N)CN1C(=O)c1cc2c([nH]c1=O)CCC2", "INHIBITION": 56.16}, {"molecule": "O=c1c2cccc(F)c2ncn1CCN1CCOCC1", "INHIBITION": 25.37}, {"molecule": "CC(=O)N1CCC(c2cc(Nc3ncccn3)nc(C)n2)C1", "note": "(centres undefined)", "INHIBITION": 31.98}, {"molecule": "COc1ccc(Cl)cc1C(C(=O)O)N(C)Cc1ccon1", "note": "(centres undefined)", "INHIBITION": -35.07}, {"molecule": "Cc1ccsc1CNC1CCCN(Cc2noc(C3CC3)n2)C1", "note": "(centres undefined)", "INHIBITION": 17.59}, {"molecule": "CC(C)NC(=O)C1CCc2nnc(CNC(=O)c3ccc(Cl)cc3Cl)n21", "note": "(centres undefined)", "INHIBITION": 5.75}, {"molecule": "O=C(NCC(=O)N1CCCC1)c1nc(Cc2c(Cl)cccc2Cl)no1", "INHIBITION": 57.4}, {"molecule": "O=c1oc(-c2cccs2)nn1CC(O)c1ccc(F)cc1", "note": "(centres undefined)", "INHIBITION": 29.61}, {"molecule": "COCc1nc2cc(NCc3ncc[nH]3)ccc2o1", "INHIBITION": 12.94}, {"molecule": "CCc1ccc(C(=O)NC2CCN(c3cnn(C)c3)C2=O)o1", "note": "(centres undefined)", "INHIBITION": 26.65}, {"molecule": "CN1CCC2(COCCN(Cc3cccc(C#N)c3)C2)C1", "note": "(centres undefined)", "INHIBITION": 16.03}, {"molecule": "CCCNC(=O)CN1CCOC(CC)C1", "note": "(centres undefined)", "INHIBITION": 60.52}, {"molecule": "OC1CCN(c2ccnc(NCCc3ccccc3Cl)n2)C1", "note": "(centres undefined)", "INHIBITION": 0.72}, {"molecule": "COc1cccc(Nc2nc(-c3ccncc3)nc3c2CNCC3)c1", "INHIBITION": 12.6}, {"molecule": "CCc1nnc(SCc2nonc2C)n1C1CC1", "INHIBITION": -11.87}, {"molecule": "CCc1[nH]n(C)c(=N)c1-c1ccc2c(c1)OCO2", "INHIBITION": 37.53}, {"molecule": "CCN(C(=O)c1cc2c([nH]c1=O)CCCC2=O)C1CCCCC1", "INHIBITION": -58.06}, {"molecule": "O=C1CCC2(CCC(NC3CCOC3)CC2)N1Cc1ccncc1", "note": "(centres undefined)", "INHIBITION": 56.76}, {"molecule": "COc1cc(I)c(Cl)cc1C(=O)N(C)C", "INHIBITION": 32.04}, {"molecule": "O=C(Nc1cnc2n1CCCC2)c1cccc(NC(=O)C2CCCC2)c1", "INHIBITION": 22}, {"molecule": "CN(C)C1CCN(C(=O)NCc2ccc(Cn3cncn3)cc2)CC1", "INHIBITION": -8.87}, {"molecule": "Cc1cccc(CN2Cc3[nH]nc(COCC4CC4)c3C2)n1", "INHIBITION": -4.06}, {"molecule": "O=S(=O)(NCC1OCCc2cn(Cc3ccccn3)nc21)C1CC1", "note": "(centres undefined)", "INHIBITION": 50.32}, {"molecule": "CC(C)OCCC(=O)Nc1c(-c2ccc(F)cc2)ncn1C", "INHIBITION": 6.47}, {"molecule": "Cc1nc(CN2CCC3(CC2)NC(=O)CC3c2ccccc2)cs1", "note": "(centres undefined)", "INHIBITION": 44.43}, {"molecule": "OCC1CCCCN1Cc1cc(O)c2cccc(F)c2n1", "note": "(centres undefined)", "INHIBITION": 24.36}, {"molecule": "CC(C)N1CCc2c(CN(C)Cc3ccco3)cncc2C1", "INHIBITION": 16.48}, {"molecule": "CN(Cc1nnc2n1CCC2)C(=O)Cc1ccc2c(c1)CCC2", "INHIBITION": -9.49}, {"molecule": "COc1cccc(CN2CCc3nc4ccsc4c(=O)n3CC2)c1", "INHIBITION": 34.9}, {"molecule": "Cc1ccc(OCCNC(=O)C(C)n2cncn2)cc1", "note": "(centres undefined)", "INHIBITION": 42.11}]}]}
